High-throughput results from PubChem BioAssay.
Only some compounds are listed: those with a hit (about 6.3% of all), similar ones and a draw of the others.
A340 absorber – absorbance at 340 nm | compound absorbance at 340 nm, fold over control | fold change at 10 µM | 65,000 tested, under 10 active | AID 708;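 active means at 10 µM dose, initial 340 nm absorbance at least 2 fold that of control wells; inactive means change under 2 fold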;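 further: initial absorbance extrapolated from kinetic A340 decline of NADH oxidation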
NADH coupling – inhibitors of enzymes used to reach an NAD/NADH endpoint. coupled PK/LDH NADH assays, four targets. IC50, µM (titrated, usually from 10 µM), inactives show at the top dose inhibition. 0.02% of 65,000 active. AID 774;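 active means single-dose screening hits from any of four coupled enzyme assays that gave an IC50 when retested across doses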;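 further: the DPM-DC format reads NADH fluorescence rather than 340 nm absorbance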
Spn MK inh – inhibitors of Streptococcus pneumoniae mevalonate kinase; purified MK, PK/LDH-coupled NADH absorbance 340 nm; inhibition, % at 10 µM; 0.48% of 65,000 active; AID 555;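 active means ranked among the strongest by inhibition in the single 10 µM screen, a fixed top-ranked set picked for dose follow-up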
Spn PMK inh – S. pneumoniae PMK inhibition; 0.49% of 65,000 active; purified PMK, PK/LDH-coupled NADH absorbance 340 nm; inhibition, % at 10 µM;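 active means top-ranked compounds by inhibition in the single 10 µM screen, taking a fixed number of the strongest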;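 further: 0% = full reaction with DMSO carrier and 100% = background rate without enzyme reaction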
Autofluor 339 – intrinsic fluorescence of library compounds, ex339/em460 – biochemical, MLSMR library, data from DPM-DC assay, artefact control, profiling panel | compound autofluorescence, ex339/em460 nm, NADH buffer; hits give high values; 1 = no-compound wells, NADH background | fluorescence fold increase at 10 µM | 5.5% of 65,000 active | AID 709;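 active means at 10 µM, mean starting fluorescence two-fold or more over control wells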;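 further: signal is the first read of a kinetic run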
Spn DPM-DC inh – blocks S. pneumoniae diphosphomevalonate decarboxylase; purified DPM-DC, PK/LDH coupled NADH fluorescence; calls only at 10 µM; 0.49% of 65,000 active;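 active means the 320 compounds with the highest percent inhibition in the single-dose primary screen, excluding strongly autofluorescent ones, cut at about 32% in these data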;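 further: kinetic rate of NADH fluorescence loss reporting ADP formed by the decarboxylase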
Starred values were filed as active, the others as inactive.

How did CCCCc1cc(=O)oc2c(CN(C)C)c(O)c(Cl)cc12 do in these assays?
A340 absorber: 1.16; NADH coupling: 3.0%; Spn MK inh: 5.0; Spn PMK inh: 0.0; Autofluor 339: 2.33*

What do the screens show for `COc1ccc(CCN(Cc2nc(-c3ccccc3)no2)Cc2nc(-c3ccccc3)no2)cc1OC`?
A340 absorber: 1.01; NADH coupling: 3.0%; Spn MK inh: 6.0; Spn PMK inh: 0.0; Autofluor 339: 1.16; Spn DPM-DC inh: inactive

Results for CCOC(=O)c1sc(C)c(C(=O)NCCCN2CCOCC2)c1N ?
A340 absorber: 1.06; NADH coupling: 7.0%; Spn MK inh: 4.0; Spn PMK inh: 4.0; Autofluor 339: 2.26*; Spn DPM-DC inh: inactive

What do the screens show for `CCn1nnnc1-c1ccc(OC)c(S(=O)(=O)N2CCCCC2)c1`?
A340 absorber: 1.03; NADH coupling: 2.0%; Spn MK inh: 7.0; Spn PMK inh: 0.0; Autofluor 339: 1.07; Spn DPM-DC inh: inactive

Results for Cn1c(-c2ccc(Br)o2)nc2ccccc21 ?
A340 absorber: 1.06; NADH coupling: 7.0%; Spn MK inh: 11.0; Spn PMK inh: 11.0; Autofluor 339: 1.16; Spn DPM-DC inh: inactive

How did Cc1c(Br)cc(C(=O)NCCCN2CCOCC2)c(C)c1C do in these assays?
A340 absorber: 1.06; NADH coupling: 0.0%; Spn MK inh: 0.0; Spn PMK inh: 0.0; Autofluor 339: 1.12; Spn DPM-DC inh: inactive

How did CC(C)Sc1nc(-c2cccs2)nc2c1c(=O)n(C)c(=O)n2C do in these assays?
A340 absorber: 1.1; NADH coupling: 9.0%; Spn MK inh: 8.0; Spn PMK inh: 14.0; Autofluor 339: 1.4; Spn DPM-DC inh: inactive

How did CCC(C)c1c(O)nc(SCC(=O)c2ccccc2)[nH]c1=O (stereo not given) do in these assays?
A340 absorber: 1.04; NADH coupling: 2.0%; Spn MK inh: 6.0; Spn PMK inh: 0.0; Autofluor 339: 1.22; Spn DPM-DC inh: inactive

Results for Fc1cccc2sc(Nc3nnc(-c4ccccc4)o3)nc12 ?
A340 absorber: 1.21; NADH coupling: 8.0%; Spn MK inh: 4.0; Spn PMK inh: 11.0; Autofluor 339: 4.89*

How did C/C(=C1\SC(N2CCOCC2)=NC1=O)c1ccc(C)cc1 do in these assays?
A340 absorber: 1.13; NADH coupling: 10.0%; Spn MK inh: 12.0; Spn PMK inh: 13.0; Autofluor 339: 0.98; Spn DPM-DC inh: inactive

What do the screens show for `CC(=O)N1c2ccccc2N(Cc2ccc(C)cc2C)C(=O)C1(C)C`?
A340 absorber: 1.03; NADH coupling: 7.0%; Spn MK inh: 3.0; Spn PMK inh: 15.0; Autofluor 339: 0.95; Spn DPM-DC inh: inactive

How did CCNCCNC(=O)c1c(O)c2c([nH]c1=O)CCCC2 do in these assays?
A340 absorber: 0.98; NADH coupling: 3.0%; Spn MK inh: 7.0; Spn PMK inh: 1.0; Autofluor 339: 1.06; Spn DPM-DC inh: inactive

How did Brc1ccccc1-c1nnc(-c2cccnc2)o1 do in these assays?
A340 absorber: 1.03; NADH coupling: 0.0%; Spn MK inh: 0.0; Spn PMK inh: 0.0; Autofluor 339: 1.1; Spn DPM-DC inh: inactive

What do the screens show for `COCCCn1cnc2c(c1=O)c1nc3ccccc3nc1n2CCc1ccccc1`?
A340 absorber: 1.05; NADH coupling: 2.0%; Spn MK inh: 3.0; Spn PMK inh: 0.0; Autofluor 339: 2.4*

Results for CC1CN(c2oc(-c3cccs3)nc2C#N)CC(C)O1 (stereo not given) ?
A340 absorber: 1.07; NADH coupling: 7.0%; Spn MK inh: 0.0; Spn PMK inh: 14.0; Autofluor 339: 2.38*

Results for CCN(CC)S(=O)(=O)c1ccc2oc(C(=O)Nc3ccc(OC)cc3OC)c(C)c2c1 ?
A340 absorber: 1; NADH coupling: 12.0%; Spn MK inh: 0.0; Spn PMK inh: 9.0; Autofluor 339: 1.16; Spn DPM-DC inh: inactive

Results for COc1ccccc1COCC(O)CNCC1(N2CCCCC2)CCCCC1 (stereo not given) ?
A340 absorber: 1.06; NADH coupling: 19.0%; Spn MK inh: 41.0*; Spn PMK inh: 16.0; Autofluor 339: 1.12; Spn DPM-DC inh: inactive

Results for CCOc1cc(S(=O)(=O)NCC2OCCc3ccccc32)c(OCC)cc1-n1cnnn1 (stereo not given) ?
A340 absorber: 1.08; NADH coupling: 0.0%; Spn MK inh: 0.0; Spn PMK inh: 0.0; Autofluor 339: 3.87*
